# This is a sample that favours compounds with a hit; in the whole collection about 4.7% have one here.
# tim10-1 inh = growth inhibitors of tim10-1 mutant yeast, primary screen, luminescence, uHTS | 330,000 compounds, 2.2% hits | inhibition, % at 20 µM | S. cerevisiae tim10-1 ts strain growth, BacTiter-Glo, 24 h;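 active = inhibition of at least 40%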;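 note: mutant grown at 25 °C; 0% = DMSO wells with yeast and 100% = wells holding no yeast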
# EBI2 antag = EBI2 receptor antagonists, beta-arrestin recruitment, primary screen, cell-based, luminescence, 7a,25-OHC stimulation, uHTS. G-protein coupled receptor 183 (Homo sapiens), P32249. 7a,25-OHC stimulated. inhibition, % at 5 µM. 360,000 compounds, 0.81% hits. AID 651636, 2012; in the data active = inhibition above about 38%;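 note: enzyme fragment complementation signal reports receptor beta-arrestin coupling in cells; 0% = agonist plus DMSO wells and 100% = wells without agonist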
# Target sequence (P32249 whole entry, looked up, the tested form may be a part): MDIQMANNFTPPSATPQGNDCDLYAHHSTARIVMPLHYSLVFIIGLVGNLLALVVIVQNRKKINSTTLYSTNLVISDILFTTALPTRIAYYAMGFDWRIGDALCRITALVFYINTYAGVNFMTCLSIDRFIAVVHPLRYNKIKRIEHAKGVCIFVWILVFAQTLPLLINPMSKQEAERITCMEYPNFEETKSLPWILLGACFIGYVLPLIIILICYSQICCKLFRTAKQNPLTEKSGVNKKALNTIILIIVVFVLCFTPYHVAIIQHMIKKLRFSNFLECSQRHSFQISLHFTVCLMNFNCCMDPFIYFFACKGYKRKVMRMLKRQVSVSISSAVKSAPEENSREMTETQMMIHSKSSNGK
# PfHsp90 yeast 2 = growth inhibition of PfHsp90-expressing yeast, primary screen, antimalarial PfHsp90 inhibitor project, S. cerevisiae, BacTiter-Glo luminescence, single point, set 2 | BacTiter-Glo ATP, 48 h; yeast lacking PDR1 and PDR3 efflux regulators | inhibition, % at 9.4 µM | 310,000 compounds, 0.32% hits | AID 504621, 2011;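 active = every replicate shows inhibition above about 80%, whatever the replicate mean, limit read from the data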;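 note: 0% = DMSO neutral controls and 100% = 20 µM radicicol positive controls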
# SKKanGAS inh = S. pyogenes SKKanGAS growth inhibitors in kanamycin, primary screen, streptokinase expression inhibitor project, SKKanGAS strain, BacTiter-Glo luminescence | 6 h | inhibition, % at 7.5 µM | 300,000 compounds, 1.3% hits | AID 1662, 2009;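 active = mean replicate score, as percent of positive control median, at least 50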;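 note: strain carries kanamycin resistance gene driven by streptokinase promoter and grows in 40 µg/ml kanamycin; loss of luminescence reflects streptokinase promoter inhibition or plain growth inhibition; 0% = median of DMSO wells and 100% = positive control at its reference dose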
# TIM10 inh = growth inhibitors of isogenic TIM10 control yeast, primary screen, counter-screen for tim10-1 yeast inhibitor project, luminescence, uHTS; S. cerevisiae TIM10 strain growth, BacTiter-Glo luminescence, 24 h; inhibition, % at 10 µM; 330,000 compounds, 1.4% hits; AID 463195, 2010;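 active = inhibition of 40% or more at the single tested concentration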;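 note: wild-type TIM10 isogenic control strain grown at permissive 25 °C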
# tim23-1 inh = growth inhibitors of tim23-1 mutant yeast, primary screen, luminescence, uHTS; S. cerevisiae tim23-1 growth, BacTiter-Glo luminescence, 24 h; inhibition, % at 20 µM; 330,000 compounds, 1.3% hits; AID 463212, 2010;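 active = growth inhibition of the mutant yeast at or above 50%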;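 note: temperature-sensitive mutant grown at 25 °C; plate controls were DMSO-treated mutant yeast for no effect and medium wells lacking yeast for full effect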
# tim10-1 conf = growth inhibitors of tim10-1 mutant yeast, confirmation, single concentration, luminescence, S. cerevisiae. inhibition, % at 20 µM. 7,400 compounds, 56% hits. S. cerevisiae tim10-1 ts strain growth, BacTiter-Glo, 24 h. AID 463213, 2010. shares compounds with tim10-1 inh;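 active = inhibition of yeast growth at or above a set limit in either of two repeat tests at 20 µM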;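 note: tim10-1 mutant grown at permissive 25 °C to find synthetic lethal compounds; 0% = DMSO yeast wells and 100% = medium wells without yeast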
# TIM10 conf = growth inhibitors of wild-type TIM10 yeast, confirmation, counter-screen for tim10-1 synthetic lethality project, single concentration, luminescence, S. cerevisiae | shares compounds with TIM10 inh | 4,600 compounds, 63% hits | AID 463215, 2010 | S. cerevisiae tim10 strain growth, BacTiter-Glo luminescence, 24 h | inhibition, % at 10 µM;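 active = inhibition of yeast growth at or above a set limit in either of two replicates at 10 µM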;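 note: this counterscreen used the strain with wild-type TIM10; 0% = yeast with DMSO and 100% = medium wells lacking yeast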
# * marks the source's active call; other numbers are inactive results; nt = no result shown.
SMILES,tim10-1 inh,EBI2 antag,PfHsp90 yeast 2,SKKanGAS inh,TIM10 inh,tim23-1 inh,tim10-1 conf,TIM10 conf
CN(C)S(=O)(=O)c1ccc(C(=O)OCC2CCCO2)cc1 (centres undefined),nt,-9,-16,2,nt,nt,nt,nt
CCC(c1nnnn1CCOC)N1CCN(c2nc3ccccc3s2)CC1 (centres undefined),13,3,6,-4,15,-1,nt,nt
CC(C)c1ccc(/C=C/C(=O)N2CCOCC2)cc1,15,30,13,-5,19,11,nt,nt
CN(CC(=O)Nc1ccc(Cl)c(Cl)c1)C(=O)C12CC3CC(CC(C3)C1)C2,45*,-20,30,8,60*,20,19,53*
Cc1cc(C)cc(N2C(=O)CC(Sc3ncn[nH]3)C2=O)c1 (centres undefined),45*,-3,-26,0,41*,43,35*,32*
CC(/C=N/n1c(-c2ccccc2)n[nH]c1=S)=C\c1ccco1,42*,3,-21,16,44*,48,13,41*
C#CCN(C[C@H]1[C@H](OC(=O)NCc2ccccc2F)[C@H](OC(=O)NCc2ccccc2F)C[C@H]2C(=O)N(c3ccccc3)C(=O)[C@@H]12)S(=O)(=O)c1ccc(C)cc1,nt,0,nt,nt,nt,nt,nt,nt
Cc1cccc(C)c1NC(=O)c1nc(S(=O)(=O)Cc2ccccc2)ncc1Cl,36,30,-27,-11,6,43,nt,nt
CCN(CC)S(=O)(=O)c1ccc(NC(=O)CSc2nnc(-c3cccc(OC)c3)n2C)cc1,10,-8,15,7,4,-10,nt,nt
COc1ccc(/C=C/C(=O)C2(O)CCCCC2)cc1OC,47*,-8,nt,2,44*,41,40*,31*
C/C(Cl)=C\Cn1c(O)c(N=NC(N)=S)c2cc(Br)ccc21,22,10,-127,80*,42*,31,nt,48*
Cc1cc(N2CCC(C)CC2)nc(SCC(=O)c2ccccc2)n1,53*,1,-3,9,41*,34,34*,-37
CCc1ccccc1NC(=S)/N=C(\N)Nc1nc(C)c2cc(C)ccc2n1,45*,-3,-9,-6,44*,43,15,-13
COc1ccccc1C(=O)Nc1nc2ccc(S(C)(=O)=O)cc2s1,33,8,-7,-8,10,-8,nt,nt
O=C1/C(=C/c2cccs2)SC(=S)N1c1cccc(O)c1,41*,-4,8,10,61*,47,57*,61*
O=C(O)C1C2CCC(C2)C1C(=O)NCCc1ccccc1 (centres undefined),2,-8,12,4,2,-4,nt,nt

# Screening results deposited in PubChem by several laboratories.
